# Source: PubChem BioAssay
# Most compounds without a hit are left out; they make up all but 18% or so of the library.
# HepG2 viability: HepG2 cytotoxicity, counter-screen for TGF-b inhibitors | Potency, µM (doses to about 46.1 µM), without a hit: at the top dose activity change, negative = cytotoxicity, usual class: cytotoxic | AID 588856 | HepG2 CAGA-GFP viability, ATP luminescence, 18 h | 0.76% of 410,000 active; note: potency is the fitted concentration of half-maximal effect
#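 CellTiter-Glo luminescence gave cytotoxicity after 18 hours at 37 degrees C. The cells were HepG2 CAGA-GFP in 1% FBS DMEM, stimulated with 500 pg/mL TGF-beta after compound addition. %Activity was normalised to no-cell wells (complete cell-killing) and DMSO (no toxicity), and curves were fitted and classified.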
# TDP1 inh: inhibitors of human tyrosyl-DNA phosphodiesterase TDP1; Q9NUW8; recombinant TDP1, AlphaScreen DNA substrate cleavage; Potency, µM (series often up to 130 µM), for the others: at the top dose activity change, negative = inhibition, usual class: inhibitors; 0.28% of 350,000 active; note: potency is the fitted concentration of half-maximal effect; % is set by controls: 0 for no effect and ±100 for the full control effect; nearly all actives have a fitted effect of over 40% in size
# Target sequence (Q9NUW8 whole entry, looked up): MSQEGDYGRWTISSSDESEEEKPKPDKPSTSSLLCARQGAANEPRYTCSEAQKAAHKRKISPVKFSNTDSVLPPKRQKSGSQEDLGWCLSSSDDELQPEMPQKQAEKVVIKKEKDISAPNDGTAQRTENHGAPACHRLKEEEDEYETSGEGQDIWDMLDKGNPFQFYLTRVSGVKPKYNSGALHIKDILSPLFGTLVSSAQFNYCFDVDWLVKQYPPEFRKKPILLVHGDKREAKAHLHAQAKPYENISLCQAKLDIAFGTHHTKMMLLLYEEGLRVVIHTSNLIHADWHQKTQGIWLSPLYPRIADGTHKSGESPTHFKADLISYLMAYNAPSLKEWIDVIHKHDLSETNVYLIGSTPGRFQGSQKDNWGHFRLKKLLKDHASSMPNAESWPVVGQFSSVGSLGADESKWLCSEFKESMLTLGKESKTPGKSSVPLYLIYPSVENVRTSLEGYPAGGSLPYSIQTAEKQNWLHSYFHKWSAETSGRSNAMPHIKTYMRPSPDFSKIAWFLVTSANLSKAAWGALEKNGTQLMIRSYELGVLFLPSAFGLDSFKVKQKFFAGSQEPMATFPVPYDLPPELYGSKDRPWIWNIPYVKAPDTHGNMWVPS
#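 Enzyme-compound mixtures sat 15 min at room temperature, followed by a 5 min reaction with 15 nM final substrate and 10 min with AlphaScreen beads. Recombinant human Tdp1 was used at 1 nM final.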
# TDP1 cell noCPT: qHTS for Inhibitors of human tyrosyl-DNA phosphodiesterase 1 (TDP1): qHTS in cells in absence of CPT | DT40 Tdp1-/- hTDP1 cells, no CPT, ATP luminescence, 48 h | Potency, µM (titrated, usually from 46.2 µM), for the others: at the highest dose activity change, negative = growth inhibition, usual class: inhibitors | 15% of 420,000 active; note: potency is the fitted concentration of half-maximal effect; % is set by controls: 0 for no effect and ±100 for the full control effect; nearly all actives have a fitted effect of over 55% in size
#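 Seeded 400 DT40-hTDP1 cells/well (vehicle DMSO, no 20 nM CPT); pinned compounds; ≥48 hr at 37 °C; CellTiter-Glo luminescence as viability measure.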
# TGFb SMAD3 inh: TGF-b pathway inhibition; HepG2 CAGA-GFP TGF-b/SMAD3 reporter, GFP fluorescence, 18 h; TGF-beta stimulated, 500 pg/mL final; Potency, µM (titrated, usually from 46.1 µM), without a hit: top-dose activity, negative = inhibition, most hits filed as inhibitors; 1.2% of 410,000 active; AID 588855; note: potency is the fitted concentration of half-maximal effect; % is set by controls: 0 for no effect and ±100 for the full control effect; nearly all actives have a fitted effect of over 65% in size
#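 Read-out: total well GFP (ex488/em500-530) summed from mean per-cell fluorescence. Cells: HEPG2 CAGA-GFP, 1% FBS DMEM, 18 h at 37 degrees C with 500 pg/mL final TGF-beta. Unstimulated wells served as the full-inhibition control; stimulated DMSO wells = 0%.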
# IL-1B inflam inh: inhibitors of inflammasome signaling (IL-1 beta secretion). activity change, % at 57.5 µM. 4.7% of 360,000 active. AID 743279. THP-1 LPS/ATP IL-1B secretion, AlphaLISA, 16 h; hits give low values; in the data active = activity change below about -50%; inconclusive = mostly about -30% to -49%; note: % is set by controls: 0 for no effect and ±100 for the full control effect
#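 THP-1 cells pretreated 1 hr with compounds (up to 57.5 uM final), then stimulated with LPS (250 ng/mL final) plus ATP (1.25 mM final); secreted IL-1B measured by AlphaLISA after 16 hr, decreased signal indicating inhibition.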
# TDP1 cell CPT: growth inhibition of DT40 Tdp1-/-;hTDP1 cells with camptothecin (screen for TDP1 inhibitors) | chicken DT40 Tdp1-/-;hTDP1 cells + 20 nM CPT, ATP luminescence, 48 h | Potency, µM (doses to about 46.2 µM), without a hit: top-dose activity change, negative = growth inhibition, usual class: inhibitors | 12% of 420,000 active; note: potency is the fitted concentration of half-maximal effect; % is set by controls: 0 for no effect and ±100 for the full control effect; nearly all actives have a fitted effect of over 55% in size
#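 Cell growth measured by CellTiter-Glo luminescence after a minimum 48 h, 37 C compound exposure with 20 nM CPT in Tdp1-knockout DT40 cells stably expressing hTDP1, seeded 400/well; qHTS titration format.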
# Starred values were filed as active, the others as inactive; ? = inconclusive; nt = no result shown; [ ] = dose if it differs, or a comment. Unless noted, calls come from the whole dose curve; as a rule, active = well fitted curve in the direction sought with a large enough effect; inconclusive = small, poorly fitted or top-dose-only effect, or another doubt; inactive = no such curve, though single readings can be large; an effect the other way counts as inactive or inconclusive.
SMILES,HepG2 viability,TDP1 inh,TDP1 cell noCPT,TGFb SMAD3 inh,IL-1B inflam inh,TDP1 cell CPT
COc1ccc(C)cc1NC(=O)Cn1c(=O)ccc2cc(S(=O)(=O)N3CCC(C)CC3)ccc21,-18%,3%,?,?,nt,?
COc1ccc(N2CCN(C(=O)CCNS(=O)(=O)c3ccc4c(c3)CCN4C(=O)C3CC3)CC2)cc1,-23%,10%,18µM*,-1%,nt,13µM*
COc1cc2c(=O)n(CCc3ccccc3)c(=O)n(CC(=O)Nc3ccccc3)c2cc1OC,-9%,2%,-14%,?,nt,-14%
Cc1cc(C)nc(SC2CC(=O)N(c3ccc(C)c(C)c3)C2=O)n1 (stereo not given),14%,1%,15µM*,11%,64,?
COCCNC(=O)/C(C#N)=C/c1ccc(O)cc1,-48%,1%,-14%,-4%,2,-21%
COc1ccc(N=C2SC(CC(=O)Nc3ccccc3)C(=O)N2Cc2ccccn2)cc1 (stereo not given),-7%,12%,23µM*,2%,-67*,29µM*
COc1ccccc1NC(=O)CSc1oc(-c2cccs2)nc1S(=O)(=O)c1ccc(C)cc1,-12%,9%,?,-3%,nt,?
CCCn1c2ccccc2c2cnn(CC(=O)NCCN(C)C)c(=O)c21,1%,nt,0%,1%,-6,-25%
O=C1CCSC2(C(=O)N(Cc3ccc(F)cc3)c3ccccc32)N1c1cccc(F)c1 (stereo not given),-50%,-3%,3.7µM*,13µM*,nt,5.2µM*
COc1ccc2sc(-c3ccc(N(C)C)cc3)c(C#Cc3cncn3C)c2c1,8.9µM*,9%,5.8µM*,?,-6,5.8µM*
O=c1c(-c2cc(-c3ccc(Cl)cc3)nc3c2COc2ccccc2-3)coc2ccccc12,9%,6%,-6%,-3%,nt,-24%
Cc1ccc(S(=O)(=O)N2CCN(c3ccc(C(=O)N4CCOCC4)cc3[N+](=O)[O-])CC2)cc1,-2%,4%,12µM*,-33%,-4,18µM*
Cc1ccccc1OCCOc1ccccc1C=C(C#N)C#N,nt,1%,nt,nt,nt,nt
C#CC[N+](C)(C)CCCCCCCCCC,-37%,1%,2.3µM*,?,-80*,2.1µM*
CCOc1ccc(NC(=O)c2cc3c(-c4ccccc4F)nn(C)c3s2)cc1,-4%,-2%,-10%,31%,nt,?
Cc1ccc2nc(C(Cl)(Cl)Cl)nc(N/N=C/c3ccc([N+](=O)[O-])cc3)c2c1,0%,nt,16µM*,0%,23,?
Cn1ccnc1C(O)(c1ccccc1)c1ccccc1,-33%,-5%,-2%,2%,6,-12%
CC1(Oc2ccc(CC#N)cc2)CCN(Cc2ccccc2OC(F)F)C1 (stereo not given),-26%,nt,-27%,2%,18,-29%
O=C(O)c1ccc(/C=N/Nc2ccc(S(=O)(=O)N3CCCC3)cc2[N+](=O)[O-])cc1,5%,0%,-19%,-3%,7,-14%
CCOC(=O)C1CCN(S(=O)(=O)c2cc(Br)cc3c2N(C(=O)C2CC2)CC3)CC1,-7%,6%,-12%,2%,19,?
C=CCNC(=O)c1cc2cc(Cl)ccc2nc1N,nt,nt,?,nt,0,?
COC(=O)C1=C(C)N(Cc2ccc(C)cc2)C(=O)/C1=C\c1ccc(O)c(OC)c1,-21%,11%,-29%,19%,-60*,2%
